CYP2C9 activ: CYP2C9 (human) activation; AID 1024; P11712; activation factor at 5 µM; recombinant CYP2C9, luciferin-H conversion, luminescence; stronger effect = higher value; factor 1 = untreated enzyme, 0 = blocked; 96,000 tested, 1.4% active;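 active means activation factor of 2 or more for CYP2C9 at a 5 µM dose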
Target sequence (P11712 whole entry, looked up): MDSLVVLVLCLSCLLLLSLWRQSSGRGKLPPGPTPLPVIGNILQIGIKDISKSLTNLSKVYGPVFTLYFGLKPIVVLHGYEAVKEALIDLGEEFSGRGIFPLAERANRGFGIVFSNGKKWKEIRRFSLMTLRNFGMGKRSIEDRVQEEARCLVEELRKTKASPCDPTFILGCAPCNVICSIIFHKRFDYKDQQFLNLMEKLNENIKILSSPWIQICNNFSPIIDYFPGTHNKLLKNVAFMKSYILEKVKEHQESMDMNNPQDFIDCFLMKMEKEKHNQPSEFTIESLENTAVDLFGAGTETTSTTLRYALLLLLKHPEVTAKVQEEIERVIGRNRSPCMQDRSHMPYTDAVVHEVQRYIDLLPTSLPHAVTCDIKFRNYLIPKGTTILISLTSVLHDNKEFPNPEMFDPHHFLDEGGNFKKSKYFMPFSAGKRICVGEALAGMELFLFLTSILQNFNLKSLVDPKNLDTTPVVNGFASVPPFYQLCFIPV
MRP1 act: MRP-1 activation | 140,000 tested, 0.61% active | AID 799 | H69AR cells + doxorubicin, viability rescue, CellTiter-Glo | viability increase, % at 10 µM;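 active means viability gain under doxorubicin at or above a set limit, the compound median plus 3 SD, cut at about 4.7% in these data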;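 further: MRP-1 overexpressing cells given doxorubicin 25 µM after compound pretreatment; 18-22 h compound pretreatment then 72 h with doxorubicin before readout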
CYP2C9 inhib: blocks human cytochrome P450 2C9. P11712. CYP2C9 Supersomes, luciferin-H conversion, luminescence. inhibition, % at 5 µM. 96,000 tested, 20% active. AID 777;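 active means blocking of liver enzyme CYP2C9 beyond about 50% at 5 µM, limit read from the data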
MRP resist rev: reverses drug resistance mediated by MRP; H69AR cells + 2 uM doxorubicin, CellTiter-Glo, 72 h; differential viability (reversal), % at 10 µM; 85,000 tested, 0.04% active; AID 602;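 active means viability drop by adding the cancer drug above about 55%, with treated viability meeting a 40% cutoff, limit read from the data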;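 further: larger differential means the compound sensitizes cells more to doxorubicin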
CYP2C19 inh: blocks human cytochrome P450 2C19 | inhibition, % at 5 µM | 96,000 tested, 21% active | CYP2C19 Supersomes, luciferin-H EGE luminescence, 30 min;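 active means CYP2C19 inhibition above a set limit at 5 µM in the primary screen, cut at about 50% in these data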
CYP2C19 activ: cytochrome P450 2C19 (human) activation | 96,000 tested, under 10 active | activation factor at 5 µM | recombinant CYP2C19, luciferin-H EGE luminescence; stronger effect = higher value; 0 = fully inhibited enzyme, 1 = untreated enzyme | P33261;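 active means activation factor of at least 2 at 5 µM in the primary screen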
A number is an active result; 0 = inactive; - = no result given. This is a sample that favours compounds with a hit; in the whole collection about 21% have one here.

SMILES | CYP2C9 activ | MRP1 act | CYP2C9 inhib | MRP resist rev | CYP2C19 inh | CYP2C19 activ
CC1(c2ccccc2)NC(=O)N(CC(=O)Nc2cccc(C#N)c2)C1=O (configuration not stated) | 0 | 0 | 73.2 | 0 | 0 | 0
O=C(NCc1cccc(Cl)c1)c1ccc(S(=O)(=O)Nc2cccc(C(F)(F)F)c2)cc1 | - | 0 | - | - | - | -
Cc1cc(SCc2cc(=O)[nH]c3ccccc23)nc2ccccc12 | 0 | 0 | 0 | 0 | 0 | 0
COc1ccc(C(CC(=O)O)NC(=O)COc2ccc(C)cc2)cc1OC (configuration not stated) | - | 0 | - | 0 | - | -
COc1ccc(Nc2nc(Cl)nc(NCCO)n2)cc1 | - | 0 | - | - | - | -
COc1cc(/C=N/N2C(=O)c3ccccc3NC2(C)c2cccc([N+](=O)[O-])c2)cc(Br)c1O (configuration not stated) | 0 | 0 | 92 | - | 50 | 0
COc1ccc(C)cc1NC(=O)C1CC(=O)OC12CCCCC2 (configuration not stated) | 0 | 0 | 0 | 0 | 78.3 | 0
COc1ccc(NC(=O)CN2CCC(C)CC2)cc1 | 0 | 0 | 0 | 0 | 89 | 0
CCOC(=O)c1[nH]c(C)c(/C(O)=C2\C(=O)C(=O)N(CCCN(C)C)C2c2cccnc2)c1C (configuration not stated) | 0 | 0 | 0 | 0 | 0 | 0
CC(C)CNC(=O)c1ccc(COc2ccc(Cl)cc2Cl)o1 | 0 | 0 | 76 | 0 | 0 | 0
CC(C(=O)Nc1cccc([N+](=O)[O-])c1)N1CCN(C/C=C/c2ccccc2)CC1 (configuration not stated) | - | 0 | - | - | - | -
CCSCc1nnc(SCC(=O)Nc2cccc(SC)c2)n1C | 0 | 0 | 0 | 0 | 90.9 | 0
CCNC(=O)NCCc1c[nH]c2ccc(Cl)cc12 | 0 | 0 | 0 | 0 | 78.1 | 0
CCOC(=O)N1CCN(C(=O)C2CCN(S(=O)(=O)c3c(C)cc(C)cc3C)CC2)CC1 | 3.4 | 0 | 0 | 0 | 0 | 0
c1ccc(-c2nc(NCc3cccnc3)c3oc4ccccc4c3n2)cc1 | 0 | 0 | 58 | 0 | 0 | 0
CCCNC(=O)C12CCC(C)(C(=O)C1Br)C2(C)C (configuration not stated) | - | 0 | - | - | - | -
O=C(NCCc1csc(-c2cccnc2)n1)c1ccccc1 | 0 | 0 | 65 | 0 | 82 | 0
CC(=O)Nc1ccc(NC(=O)CSc2ccc(C)cc2)cc1 | 0 | 0 | 81 | 0 | 70 | 0
Cc1ccc2[nH]c(=O)c(CN(CC3CCCO3)S(=O)(=O)c3cccc4nsnc34)cc2c1 (configuration not stated) | 0 | 0 | 91 | - | 79 | 0
Cc1ccccc1-c1nnc(SCc2ccccc2F)o1 | 0 | 0 | 0 | 0 | 0 | 0
NC(=O)C1CCN(C(=O)Cn2cccc2C(=O)c2ccccc2)CC1 | 0 | 0 | 0 | 0 | 0 | 0
CCOC(=O)c1cnn(-c2ccccc2)c1-n1cccc1C(=O)C(=O)Nc1ccccc1 | 0 | 0 | 72.3 | - | 0 | 0
Cc1ccc(N2CC(C(=O)Nc3cc(C)ccc3F)CC2=O)cc1 (configuration not stated) | 0 | 0 | 90.4 | 0 | 75.0 | 0
CC(C)(C)OC(=O)NCCc1nnc(SCc2ccc(Cl)cc2)o1 | 0 | 0 | 54 | 0 | 0 | 0
CC(C)N(CCc1ccncc1)C(=O)Nc1ccc(Cl)c(Cl)c1 | 0 | 0 | 99 | 0 | 100 | 0
SMILES | CYP2C9 activ | MRP1 act | CYP2C9 inhib | MRP resist rev | CYP2C19 inh | CYP2C19 activ
Cc1nn(-c2ccccc2)c2[nH]c(=O)c(CNCc3ccc4c(c3)OCO4)cc12 | 0 | 0 | 0 | 0 | 0 | 0
CN(C)S(=O)(=O)c1ccc(C(=O)Nc2ccc(CN3CCCC3)cc2)cc1 | 0 | 0 | 0 | 0 | 0 | 0
O=C1c2ccccc2C(=O)c2c(NCc3cccnc3)cccc21 | 0 | 0 | 79 | - | 99 | 0
CSc1nn(-c2ccc(C(=O)OCC(=O)NC(=O)NC(C)C)cc2)c(=S)s1 | - | 0 | - | - | - | -
CCOc1ccccc1OCCCC(=O)NC1=NCCS1 | 0 | 0 | 0 | 0 | 0 | 0
CCC(CC)C(=O)OCC(=O)NC12CC3CC(CC(C3)C1)C2 | 0 | 0 | 0 | 0 | 94 | 0
CCOC(=O)COc1c(Br)cc(/C=C2\SC(=O)N(CC(=O)N3CCCC3)C2=O)cc1OC | 0 | 0 | 0 | - | 0 | 0
Cc1ccc(S(=O)(=O)N(C)C)cc1-n1c(SCC(=O)Nc2ccc(F)c(F)c2F)nc2ccccc2c1=O | - | 0 | - | - | - | -
COC(=O)[C@@H](NC(=O)NCc1ccccc1Cl)C(C)C | 0 | 0 | 0 | 0 | 0 | 0
Cc1sc2ncnc(N3CCOCC3)c2c1C | 0 | 0 | 0 | 0 | 0 | 0
COc1ccccc1CNC(=O)C(CCSC)NS(=O)(=O)c1ccc2c(c1)oc(=O)n2C (configuration not stated) | 0 | 0 | 0 | 0 | 91 | 0
O=c1c2c(nc3cc(-c4ccc(F)cc4)[nH]n13)CCC2 | - | 0 | - | - | - | -
c1ccc(-n2nc3c(ccc4cnnc43)[nH]2)cc1 | 0 | 0 | 60 | 0 | 0 | 0
Cc1ccc2cccc(Oc3nnnn3-c3ccccc3)c2n1 | 0 | 0 | 0 | 0 | 94.8 | 0

Compound activity from PubChem.
